Measurements: ChEMBL document CHEMBL3988442, “University of Dundee, Small-Polar-MMV Screening Library” (2021)
Screen size: about 48,000 compounds; about 13,000 (27%) showed an effect of 50% or more. The list shows a part of the results.

test system: Wolbachia pipientis; experiment: Anti-Wolbachia Cell-Based Screen; type: functional; parameters: scale not given: in the data most compounds retested in dose-response had high values; conditions: 5 µM

Going from COCC(=O)NCC(Cc1cccc(F)c1)n1cccc1 (configuration not stated) to COCC(NC(=O)NCc1cccc(Cl)c1)c1ccco1 (configuration not stated), the “Percent Effect” value falls from 5.07% to 4.656%.

Going from CC(C)SCCNC(=O)c1cccc2ccnn12 to CSCC(C)(O)CNC(=O)c1ccc(Br)cc1F (configuration not stated), the “Percent Effect” value falls from 5.28% to 2.874%.

Compared with Cc1cc(C)c(CNC(=O)N(C)Cc2nnc3n2CCC3)c(=O)[nH]1, Cc1csc(N2CCN(CC(=O)Nc3c(C)n[nH]c3C)CC2C)n1 (configuration not stated) is higher in “Percent Effect” value: 2.2% for the first, 7.256% for the second.

First: Cc1ccc(N2CCC(CCN3CCCC3=O)CC2)nn1
Second: Cc1csc(N2CCC(CCN3CCCC3=O)CC2)n1
The “Percent Effect” value of the first is lower: 86.49% for the first, 99.55% for the second.

Going from Cc1ccc(N2CC[C@]3(O)CCN(CCN4CCCC4=O)C[C@@H]3C2)nn1 to Cc1ccc(N2CCC3(CCC(=O)N3)CC2)nn1, the “Percent Effect” value rises from -23.37% to -16.01%.

Going from Cc1csc(N2CCN(CCCN3CCCC3=O)CC2)n1 to Cc1csc(N2CCCN(C(=O)CCN3CCCC3=O)CC2)n1, the “Percent Effect” value rises from -4.511% to 4.733%.

First: OCC1(O)CCN(Cc2ccc(-c3cc[nH]n3)s2)CC1
Second: CCN1CCN(Cc2nc(CCc3ccccc3)n[nH]2)CC1
The “Percent Effect” value of the first is lower: -3.236% for the first, 14.2% for the second.

Going from CCCN1CC(NC(=O)Nc2nc(C)n(C(C)C)n2)CC1=O (configuration not stated) to Cc1nn(C)c(C)c1NC(=O)CN1CCN(c2nccs2)C(C)C1 (configuration not stated), the “Percent Effect” value rises from -10.65% to 107.6%.

Going from Cc1n[nH]c(C)c1NC(=O)CN1CCN(c2nccs2)C(C)C1 (configuration not stated) to Cc1cc(NC(=O)CN2CCN(c3nccs3)C(C)C2)n(C)n1 (configuration not stated), the “Percent Effect” value falls from 95.63% to -9.576%.

Compared with CC1CN(CC(=O)Nc2nncs2)CCN1Cc1nccn1C (configuration not stated), CCc1cnc(N2CCN(CC(=O)Nc3c(C)n[nH]c3C)CC2)s1 is lower in “Percent Effect” value: -11.48% for the first, -15.52% for the second.

Going from CCC(C(=O)NC1CCN(S(C)(=O)=O)CC1)n1cccn1 (configuration not stated) to CCS(=O)(=O)N1Cc2c(Cn3ccnc3)nn(C)c2C1, the “Percent Effect” value falls from -1.013% to -18.78%.

Compared with Cc1cc(C)n(CCC2CC(=O)Nc3cc4[nH]ncc4cc32)n1 (configuration not stated), CC(=O)c1c(C)nn(CC(=O)N2Cc3cnc(C(C)(C)C)nc3C2)c1C is lower in “Percent Effect” value: 5.657% for the first, -8.133% for the second.

Compared with O=C(C1CCOC1)N1C[C@H]2CN(c3ccccc3)C(=O)[C@H]2C1 (some centres not stated), O=C(C1CCOC1)N1CC2(CCN(c3ccccc3)C2)C1 (configuration not stated) is higher in “Percent Effect” value: 2.352% for the first, 126.5% for the second.

First: COc1ccccc1CC1CCCN(CC(=O)N2CCOCC2)C1 (configuration not stated)
Second: O=C(CN1C[C@H]2C[C@H](OCc3ccccc3)C[C@H]2C1)N1CCOCC1
The “Percent Effect” value of the first is lower: 1.243% for the first, 120.8% for the second.

Going from O=C(CN1CCSCC1c1ccccc1)N1CCOCC1 (configuration not stated) to O=C(C1CCOC1)N1CCC(OCc2ccccc2)CC1 (configuration not stated), the “Percent Effect” value rises from -10.11% to 104.9%.

Going from O=C(C1CCOCC1)N1CCC2(CC1)CC(Oc1ccccc1)CO2 (configuration not stated) to O=C(C1CCOCC1)N1C[C@H]2C[C@H](OCc3ccccc3)C[C@H]2C1, the “Percent Effect” value rises from 2.022% to 85.95%.

First: O=C(Cc1cccnc1)N1CCC(OCc2ccccc2)CC1
Second: O=C(COCc1ccccc1)N1CCC(OCc2cccnc2)CC1
The “Percent Effect” value of the first is higher: 5.712% for the first, -1.111% for the second.

Compared with O=C(CO)N1CC2(CCN(c3ccccc3)C2)C1, O=C(CCO)N1CC2(CCN(c3ccccc3)C2)C1 is higher in “Percent Effect” value: -2.652% for the first, 3.033% for the second.

Compared with CC(C)(C)OC(=O)N1CCCc2ccc(NCc3cc[nH]c3)cc21, CCN1CCC2(CC1)CN(C(C)=O)c1ccc(C)cc12 is lower in “Percent Effect” value: -2.534% for the first, -4.945% for the second.

First: O=C(NCC1Cn2nnc(-c3ccsc3)c2CO1)N1CCCC1 (configuration not stated)
Second: O=C(CSC1CCCC1)N1CCN(c2ccc(-n3cncn3)nn2)CC1
The “Percent Effect” value of the first is lower: -5.299% for the first, 20.49% for the second.

Compared with CCCN1CCC2(CC1)CN(C(=O)c1cccnc1)c1ccc(F)cc12.O=C(O)C(F)(F)F.O=C(O)C(F)(F)F, CCN1CCC2(CC1)CN(C(=O)c1cccnc1)c1ccc(Cl)cc12.O=C(O)C(F)(F)F.O=C(O)C(F)(F)F is higher in “Percent Effect” value: 115.7% for the first, 116.9% for the second.

First: O=C(O)c1ccc2c(c1)C1(CCCCC1)CN2C(=O)c1cccc(F)c1
Second: O=C(O)c1ccc2c(c1)C1(CCCCC1)CN2C(=O)c1ccnnc1
The “Percent Effect” value of the first is lower: -4.529% for the first, -1.269% for the second.

First: COCCN1CCC2(CC1)CN(C(=O)C1CC1)c1ccc(F)cc12.O=C(O)C(F)(F)F
Second: O=C(C1CC1)N1CC2(CCN(CC3CC3)CC2)c2cc(F)ccc21.O=C(O)C(F)(F)F
The “Percent Effect” value of the first is higher: -7.452% for the first, -39.82% for the second.

Going from CC(=O)N1CCC2(CC1)CN(C(=O)c1cccnc1)c1ccc(F)cc12.O=C(O)C(F)(F)F to CN1CCC2(CC1)CN(C(=O)c1cccnc1)c1ccc(Cl)cc12, the “Percent Effect” value rises from 91.49% to 127.2%.

Going from CC(=O)N1CCC2(CC1)C(=O)N(c1cccnc1)c1ccc(F)cc12 to Cc1cncc(C(=O)N2Cc3ccccc3C3(CCN(C)CC3)C2)c1, the “Percent Effect” value falls from -4.26% to -5.03%.

Going from CCCc1cncnc1N1CCC(NCc2ccc(O)cc2)CC1 to O=C(Nc1cccnc1)C1=Cc2ccccc2OC1, the “Percent Effect” value rises from -4.089% to 18.82%.
